Assay outcomes from PubChem BioAssay.
UCHL1 block = inhibitors of human UCHL1 deubiquitinase; Ubiquitin carboxyl-terminal hydrolase isozyme L1 (Homo sapiens), P09936; purified UCHL1, Ub-rhodamine cleavage fluorescence; inhibition, % at 20 µM; hit rate 0.2% among 47,000; AID 1645859, 2021
Target sequence (P09936 whole entry, looked up): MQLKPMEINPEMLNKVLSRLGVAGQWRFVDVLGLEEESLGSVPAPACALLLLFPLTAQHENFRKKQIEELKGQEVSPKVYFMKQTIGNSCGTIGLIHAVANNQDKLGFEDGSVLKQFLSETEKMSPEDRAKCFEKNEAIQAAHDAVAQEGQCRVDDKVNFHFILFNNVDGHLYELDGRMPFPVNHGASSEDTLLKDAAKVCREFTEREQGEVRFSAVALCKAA
USP7 block = inhibitors of human USP7 deubiquitinase. purified USP7, Ub-rhodamine cleavage fluorescence. inhibition, % at 20 µM. hit rate 0.3% among 47,000
USP28 inh = inhibitors of human USP28 deubiquitinase | Ubiquitin carboxyl-terminal hydrolase 28 (Homo sapiens), Q96RU2 | purified USP28, Ub-rhodamine cleavage fluorescence, 30 min | inhibition, % at 25 µM | hit rate 3% among 47,000 | AID 1645857, 2021
USP10 block = inhibitors of human USP10 deubiquitinase; Ubiquitin carboxyl-terminal hydrolase 10 (Homo sapiens), Q14694; purified USP10, Ub-rhodamine fluorescence, 60 min; inhibition, % at 20 µM; hit rate 1.1% among 47,000; AID 1645856, 2021
OTUD3 inh = inhibitors of human OTUD3 deubiquitinase; OTU domain-containing protein 3 (Homo sapiens), Q5T2D3; purified OTUD3, Ub-rhodamine fluorescence, 2 h; inhibition, % at 25 µM; hit rate 0.7% among 47,000; AID 1645858, 2021
A number is an active result; 0 = inactive; - = no result given. Hits are enriched below; roughly 4.2% of the tested compounds scored in any of these assays. Cut-off read from the data, not from the text of the source: active = inhibition above about 30%; inactive = the rest.

SMILES	UCHL1 block	USP7 block	USP28 inh	USP10 block	OTUD3 inh
Cn1c(=O)c2nc(-c3ccc(Cl)cc3)nnc2n(C)c1=O	32	0	0	40	0
CCCCCCCC(=O)c1c(O)cc(O)cc1CC(=O)O	0	0	0	0	0
COc1cc2c(=O)n(CC3CCCO3)c(=O)n(CC(=O)c3ccc4c(c3)OCO4)c2cc1OC (stereo not given)	0	0	0	32.7	0
N#Cc1ccc(-c2ccccc2)nc1Oc1ccc(Cl)cc1	0	0	0	0	0
COc1ccc(NC(C)C(=O)N2CC(=O)Nc3ccccc32)cc1 (stereo not given)	0	0	0	0	0
COc1ccc(CCC(=O)Nc2nnc(C3CC(=O)N(c4ccc(C)cc4)C3)s2)cc1 (stereo not given)	0	0	0	38	0
O=C1CN(C(=O)CNc2ccccc2Oc2ccccc2)c2ccccc2N1	0	0	0	0	0
CCCOc1ccc(-c2nc(C#N)c(N3CCN(C(=O)c4ccccc4C)CC3)o2)cc1	0	0	0	0	0
COc1ccc(/C=C2\CSc3sccc3C2=O)cc1	0	0	50	0	0
COc1cc(C(=O)OCc2csc(-c3ccccc3)n2)ccc1OCC(=O)Nc1ccc(F)cc1	0	0	0	0	36
CC(=O)N1CCOc2cc(S(=O)(=O)N3CCCC3c3cc(C)on3)ccc21 (stereo not given)	0	0	0	0	0
Cc1nc(NC(=O)c2cccc(Cl)c2)sc1C(=O)Nc1cccnc1	0	0	0	0	0
CC(C)c1nc2sc3c(SCC(=O)N4CCOCC4)ncnc3c2c2c1CCC2	0	0	34.7	0	0
COc1ccc(NC(=O)Cc2c(C)nc3c(-c4ccc(F)cc4)c(C)nn3c2C)cc1	0	0	0	0	0
O=C(NCc1ccc2c(c1)OCO2)c1cc2c(s1)-c1ccccc1OC2	0	0	0	0	0
CC(Sc1nc2ncc(Cl)cc2[nH]1)C(=O)Nc1ccc2c(c1)OCO2 (stereo not given)	0	0	0	0	0
CC12c3ccc4c(c3C(=O)c3occ(c31)C(=O)CC2O)CCC4=O (stereo not given)	0	0	54	0	0
COc1cc(C(=O)Oc2ccc3ccc(=O)oc3c2)cc(OC)c1OC	0	0	0	0	0
Cc1ccc(NC(=O)COc2ccccc2C#N)cc1	0	0	0	0	0
Cn1c(-c2c(-c3ccccc3)n[nH]c2-c2ccccc2Cl)nc2ccccc21	0	0	38	0	0
CC1NC(=O)C(CC(N)=O)NC(=O)C(C(C)O)NC(=O)C(C(C)C)NC(=O)C(C(C)C)NC(=O)C(NC(=O)CC(O)CCCCCCCCCCCCN=C(N)N)C(C)OC1=O (stereo not given)	0	0	84	0	83
Cc1ccc(-n2c(=O)n(CC(=O)N3CCN(C4CCN(C)CC4)CC3)c3cccnc32)cc1	0	0	0	0	0
O=C(Nc1ccc(CN2CCOCC2)cc1)c1cc2cc(Br)ccc2o1	0	0	47	0	0
CC1=C(O)C(=O)C(C2=C(O)C(=O)C(C)=C(O)C2=O)=C(O)C1=O	0	0	0	0	0
CCCCNc1ncnc2c1sc1nc(CCC)c3c(c12)CCC3	0	0	-	0	0
SMILES	UCHL1 block	USP7 block	USP28 inh	USP10 block	OTUD3 inh
N#Cc1ccc(NC(=O)COc2ccc3oc4ccccc4c3c2)cc1	0	0	0	0	0
O=C(Nc1ccc(-c2cn3ccsc3n2)cc1)c1ccc(Cl)c([N+](=O)[O-])c1	0	54.2	32.2	67.0	0
COc1cc2c(=O)n(CC3CCCO3)c(=O)n(CC(=O)Nc3ccc4c(c3)OCCO4)c2cc1OC (stereo not given)	0	0	0	0	0
Cc1ccc(N2CC(c3nc4ccccc4n3CCCCOc3ccccc3)CC2=O)cc1 (stereo not given)	0	0	0	0	0
CCn1c(CN2CCc3ccccc3C2)nc2cc(S(=O)(=O)N(C)C)ccc21	0	0	0	0	0
COc1cccc(NS(=O)(=O)c2cc(C(=O)N3CCCCC3)ccc2NCc2ccccc2OC)c1	0	0	0	0	0
COc1ccc(CC(=O)Nc2nc(-c3ccco3)c(-c3ccco3)s2)cc1	0	0	32.2	0	62.0
Clc1ccc2nc(NC3=NCN(CCc4ccccc4)CN3)nc(-c3ccccc3)c2c1	0	0	0	0	0
Cc1ccc([N+](=O)[O-])cc1S(=O)(=O)Nc1cc2sc(=O)oc2c2ccccc12	0	0	61	37	33
CCn1c(SCc2nc(N)c3ccccc3n2)nc2ccccc21	0	0	41.8	0	0
O=S(c1ccc2ccccc2c1)c1cnns1 (stereo not given)	0	0	0	0	34
Cc1ccc(NC(=O)Cn2c(=O)n(-c3ccc(CC(=O)NCc4ccco4)cc3)c(=O)c3sccc32)c(C)c1	0	0	-	44	0
CCc1ccc(NC(=O)Cc2nnc3cc(-c4nc(C)no4)ccn23)cc1	0	44	30	56	0
O=C(CSc1nnc(NC(=O)c2ccc([N+](=O)[O-])cc2)s1)Nc1ccc(Br)cc1	0	0	0	0	0
CC(C)c1nc2sc3c(NCCCN4CCOCC4)ncnc3c2c2c1CCC2	0	0	47.9	0	0
O=C(CCn1nnc2cc(-c3noc(C4CCCCC4)n3)ccc21)N1CCOCC1	0	0	0	0	0
CC1(C)Cc2c(c(N3CCCC3)nc3sc4c(NCCCN5CCOCC5)ncnc4c23)CO1	0	0	0	0	0
CCOc1ccccc1C(=O)Nc1cc(N2CCCS2(=O)=O)ccc1C	0	0	32	0	0
Cc1cccc(NC(=O)c2ccn(COc3ccc(F)cc3F)n2)c1C	0	0	51	0	0
O=C(c1ccco1)N1CCN=C1SCc1ccc([N+](=O)[O-])cc1	0	0	61	0	0
Cc1ccc(N2CC(c3nc4ccccc4n3CCOc3cccc(C)c3)CC2=O)cc1 (stereo not given)	0	32	0	69	0
COc1cc(C(=O)OCc2csc(-c3ccccc3)n2)cc(Cl)c1OC	0	0	0	0	0
O=C(NCCc1nc2ccccc2n1CCOc1ccccc1Cl)C1CCCCC1	0	0	30	38	0
COc1ccccc1NS(=O)(=O)c1cc(NC(=O)c2cccc(-c3ccc(O)cc3)c2)ccc1C	0	0	0	0	0
CCCCCC(=O)N1c2ccccc2NC2=C(C(=O)CC(c3ccc(C(C)(C)C)cc3)C2)C1c1ccncc1 (stereo not given)	0	0	0	0	0
SMILES	UCHL1 block	USP7 block	USP28 inh	USP10 block	OTUD3 inh
CN1CCN(C(=O)c2ccn(-c3ccc4ccc(-c5cnn(C)c5)cn34)n2)CC1	0	0	0	0	0
Cc1ccc2c(c1)N(Cc1ccc(Cl)cc1)C(=O)CCS2	0	0	0	0	0
CC(C)(C)OC(=O)N1CCN(C(=O)Cn2c(=O)nc(-c3ccccc3)c3ccccc32)CC1	0	0	0	0	0
O=C1NC(=O)/C(=C/c2ccc(OC(=O)c3ccc(Cl)cc3Cl)cc2)N1	0	0	31	45	0
COc1ccc(C(NC(=O)c2nc3n(n2)-c2ccccc2S(=O)(=O)N3)C(C)C)cc1 (stereo not given)	0	0	0	30	0
O=C(NCc1ccc(Cl)cc1)c1cc2c(s1)-c1ccccc1OC2	0	0	0	44	0
